# Compounds with a hit are over-represented: about 19% of the library has one in this group of screens.
# KB-V1 cytotox – kills drug-selected multidrug resistant KB-V1 cells; KB-V1 MDR cells viability, CellTiter-Glo, 72 h; Potency, µM (highest dose often 46.1 µM), usual class: cytotoxic; 400,000 compounds, 3.4% hits; further: nearly all actives have a fitted effect of over 60% in size
#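 In this primary screen, KB-V1 cells overexpressing P-gp are incubated with library compounds (lowest to highest concentration) for 72 h at 37 degrees C before a luminescent ATP viability read.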
# KB-3-1 tox – kills parental KB-3-1 adenocarcinoma cells; KB-3-1 viability, CellTiter-Glo ATP luminescence, 72 h; Potency, µM (titrated, usually from 46.1 µM), most hits filed as cytotoxic; 400,000 compounds, 1.4% hits; further: nearly all actives have a fitted effect of over 60% in size
#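 Using CellTiter-Glo luminescence, growth of non-resistant KB-3-1 adenocarcinoma cells is assessed 72 h after pin-tool compound addition at 37 °C. Normalized responses across the concentration series yield fitted curves.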
# HT1080NT lethal – kills 2HG-producing HT-1080-NT fibrosarcoma cells; HT-1080-NT fibrosarcoma viability, CellTiter-Glo ATP luminescence, 48 h; Potency, µM (titrated, usually from 46.1 µM), for inactives: at the highest dose activity, negative = less viability, usual class: cytotoxic; 360,000 compounds, 1.6% hits;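 further: NT is the 2HG producing partner of a matched IDH1 knockdown line; 0% = DMSO-treated cells and -100% = media-only wells without cells; nearly all actives have a fitted effect of over 55% in size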
#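 Viability of the 2HG-overproducing fibrosarcoma line after 48 hours of compound exposure at 37 degrees C was determined by luminescence with CellTiter-Glo, and concentration-effect curves were then fitted and categorized.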
# DT40 TDP1 CPT – growth inhibition of DT40 Tdp1-/-;hTDP1 cells with camptothecin (screen for TDP1 inhibitors). chicken DT40 Tdp1-/-;hTDP1 cells + 20 nM CPT, ATP luminescence, 48 h. AID 686979. Potency, µM (top dose mostly 46.2 µM), without a hit: at the highest dose activity change, negative = growth inhibition, actives largely listed as inhibitors. 420,000 compounds, 12% hits; further: nearly all actives have a fitted effect of over 55% in size
#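 Cell growth measured by CellTiter-Glo luminescence after a minimum 48 h, 37 C compound exposure with 20 nM CPT in Tdp1-knockout DT40 cells stably expressing hTDP1, seeded 400/well; qHTS titration format.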
# TDP1 cell noCPT – qHTS for Inhibitors of human tyrosyl-DNA phosphodiesterase 1 (TDP1): qHTS in cells in absence of CPT; Potency, µM (series often up to 46.2 µM), inactives show at the highest dose activity change, negative = growth inhibition, actives largely listed as inhibitors; AID 686978, 2013; DT40 Tdp1-/- hTDP1 cells, no CPT, ATP luminescence, 48 h; 420,000 compounds, 15% hits; further: nearly all actives have a fitted effect of over 55% in size
#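 Compound effects on proliferation are scored in DT40 Tdp1-/-;hTDP1 cells in the absence of CPT. ATP levels (CellTiter-Glo luminescence) are recorded after a ≥48 hr, 37 °C incubation.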
# HT1080 IDH1KD tx – toxicity to HT-1080 IDH1 knockdown cells (counter line). HT-1080 IDH1 knockdown viability, ATP luminescence, 48 h. Potency, µM (highest dose often 46.1 µM), for the others: at the top dose activity, negative = toxicity, hits mostly cytotoxic. 360,000 compounds, 2% hits;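 further: 0% = DMSO wells and -100% = cell-free medium wells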
#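 HT-1080-IDH1KD cells (IDH1 knocked down), 750/well in RPMI with 5% FBS, treated with compound 48 h at 37 degrees C. Viability by CellTiter-Glo luminescence, normalised to DMSO and no-cell wells; concentration-response curves classed.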
# Starred values were filed as active, the others as inactive; i = inactive; ? = inconclusive; nt = no result given; [ ] = dose if it differs, or a comment. The call rests on the fitted dose curve; in most records, active means well fitted curve in the direction sought with a large enough effect; inconclusive means small, poorly fitted or top-dose-only effect, or another doubt; inactive means no such curve, though single readings can be large; an effect the other way counts as inactive or inconclusive. Unless noted, on the % scale 0 is the no-effect control and ±100 the full control effect; potency means the concentration at half of the fitted maximal effect.
SMILES,KB-V1 cytotox,KB-3-1 tox,HT1080NT lethal,DT40 TDP1 CPT,TDP1 cell noCPT,HT1080 IDH1KD tx
Cc1cccc(C)c1NC(=S)NC(=O)CCc1ccccc1,?,i,10µM*,4.3%,-25.4%,11.2µM*
C[C@]12CCC3c4ccc(O)cc4CCC3C1CC/C2=N\N (some centres undefined),i,i,8.7%,-25.6%,?,5.6%
O=C(NNC(=O)c1ccncc1)Nc1cccc(C(F)(F)F)c1,i,i,-0.9%,-3.2%,17.8%,3.4%
Cc1cccc(NC(=O)Nc2ccccc2)n1,?,?,1.2%,-2.7%,-4.2%,-4.1%
Cc1ccc(C)c(C(=O)COC(=O)c2ccc(C)c(S(=O)(=O)N3CCOCC3)c2)c1,i,i,-4.0%,?,?,-1.5%
Cc1ccc2oc(=O)c3cnn(CC(=O)N4CCN(c5ccccc5)CC4)c3c2c1,i,i,7.6%,?,10.3µM*,7.6%
Cn1nnnc1SCCNCc1ccc(OCc2ccccc2)cc1,?,i,nt,nt,nt,nt
O=C(Cc1coc2ccc3ccccc3c12)Nc1nccs1,i,i,-2.1%,14.6µM*,?,-8.2%
Cc1sc(-n2cccc2)c(C(C)NC(=O)Nc2cccc(C(F)(F)F)c2)c1C (centres undefined),nt,nt,nt,?,20.6µM*,nt
CCN(C(=O)CCS(=O)(=O)c1cc(Br)cc2c1N(C(=O)C1CC1)CC2)c1cccc(C)c1,i,i,nt,-4.8%,-13.1%,nt
CCc1noc(C)c1C(=O)Nc1ccccc1N1CCOCC1,i,i,-1.2%,?,?,9.5%
COc1ccc(S(=O)(=O)N2CCCCC2)cc1NC(=O)CN(C)C1CCCCC1,i,i,-22.3%,?,?,-18.0%
Cc1ccc(NC(=O)CNc2cccc(Br)c2)cc1S(=O)(=O)N1CCOCC1,i,?,-6.6%,?,16.4µM*,-8.1%
O=C(Cc1ccccc1)N1CCC(c2nc(-c3ccc(F)cc3)no2)CC1,?,i,-4.0%,?,?,-26.7%
COc1ccc(N(C)C(=O)C2CCCN2S(=O)(=O)c2cccc3nsnc23)c(OC)c1 (centres undefined),i,i,-3.8%,-12.6%,-17.0%,6.0%
COc1cc(SC)ccc1C(=O)NCCOc1ccc(F)cc1,i,i,1.0%,?,16.4µM*,3.2%
CN(C(=O)CSc1nc(C2CC2)n(-c2ccccc2)n1)C1CCS(=O)(=O)C1 (centres undefined),i,i,1.9%,25.5%,3.4%,1.0%
C/C(CC(=O)Nc1ccc(N(C)C)cc1)=N\NC(=O)c1ccccn1,i,i,-4.9%,?,14.6µM*,-2.2%
CCOc1ccc(NC(=O)CN(C)C(=O)c2ccc3c(c2)S(=O)(=O)N=C2CCCCCN23)cc1OCC,i,i,12.9%,13.2%,1.0%,5.3%
COc1ccc(C(=O)c2nccc3cc(OC)c(OC)cc23)cc1OC,16.4µM*,i,-0.7%,?,?,2.2%
COc1ccc(C(=O)CC(Sc2ccccc2N)c2ccc(OC)cc2)cc1 (centres undefined),i,23.1µM*,-8.1%,?,?,-23.0%
Cc1nc2cnc(N3CCNCC3)nc2n(-c2ccccc2)c1=O,nt,nt,nt,-7.9%,3.5%,nt
Cc1ccc(C(=O)c2oc3ccccc3c2NC(=O)Cc2coc3c(C)c(C)ccc23)cc1,?,i,nt,-2.4%,-4.8%,nt
Cc1nn(-c2ccccc2)c2c1cc1c(=O)[nH]c(=O)nc-1n2-c1cccc(Cl)c1,i,i,nt,8.7%,-2.9%,nt
COC1CCN(C(=O)C2CCC(=O)N(C3CCCCCC3)C2)CC1 (centres undefined),i,i,5.5%,-7.4%,16.2%,2.2%
SMILES,KB-V1 cytotox,KB-3-1 tox,HT1080NT lethal,DT40 TDP1 CPT,TDP1 cell noCPT,HT1080 IDH1KD tx
CCOCCCn1c(=N)c(C(=O)NC(C)c2ccccc2)cc2c(=O)n3cccc(C)c3nc21 (centres undefined),?,?,nt,16.4µM*,16.4µM*,nt
O=C(NCc1ccc(F)cc1)c1cc(C2CCCCN2S(=O)(=O)Cc2ccccc2)on1 (centres undefined),i,i,-2.0%,?,?,-4.5%
NC(=O)c1cc(Cl)ccc1OCC(=O)NC1CC1,i,i,11.2%,14.5%,-15.2%,13.5%
O=C(Cc1ccc(Br)cc1)OCC(=O)N1CCc2ccccc2C1,i,i,16.2%,18.2%,-9.5%,0.8%
CCCCNc1nc(Cl)nc(Nc2ccc(C)cc2)n1,i,?,-3.4%,-13.1%,-24.0%,-1.0%
O=C(c1ccccc1)N(Cc1nc2ccccc2c(=O)[nH]1)C1CCCC1,?,i,-15.2%,7.6%,-29.8%,-9.9%
CCC(=O)Nc1ccc(C(=O)COC(=O)c2nc3nccc(C)n3n2)cc1,i,i,6.0%,-22.5%,26.5%,-0.5%
O=C(CC12CC3CC(CC(C3)C1)C2)NCC(c1ccc(F)cc1)N1CCOCC1 (centres undefined),i,i,-15.5%,25.9µM*,?,-9.2%
NC(=O)C1CCN(c2oc(-c3ccccc3F)nc2S(=O)(=O)c2ccc(Cl)cc2)CC1,?,i,9.1%,-24.3%,?,0.0%[9.24 µM]
CCOc1cc(C(=O)N2CCC(c3ccncc3)CC2)cc(OCC)c1OCC,i,i,nt,-17.1%,-11.4%,nt
Cc1ccc(N2C(=O)C3C4C=CC(CNC(=S)Nc5ccc(Cl)cc5)(O4)C3C2=O)cc1 (centres undefined),8.2µM*,?,-1.7%,?,23.1µM*,-17.1%
CCc1cccc(C)c1NC(=O)Cn1nc(C)c2nn(-c3ccc(Cl)cc3)c(C)c2c1=O,nt,nt,nt,16.4µM*,20.6µM*,nt
COc1cccc(NC(=O)Nc2nnc(N3C(C)CCCC3C)s2)c1 (centres undefined),i,i,3.0%,?,18.4µM*,10.5%
CC12CC(NC(=O)N1c1cccc(C(=O)NCc3ccccn3)c1)c1ccccc1O2 (centres undefined),i,i,3.7%,0.9%,-7.3%,0.3%
O=C1C=C(c2cccc(Cl)c2O)C[C@@H](c2ccc(Cl)cc2)C1,i,i,-17.7%,?,?,-10.8%
COc1ccc(Cl)cc1S(=O)(=O)N1CCN(C(=O)c2n[nH]c(=O)c3ccccc23)CC1,i,?,?,18.4µM*,16.4µM*,?
CCN(CC)C(=O)CSc1nc2cc(OC)c(OC)cc2c(=O)n1Cc1ccc(Cl)cc1,?,i,-21.2%,?,18.4µM*,-28.2%
CC(=O)O[C@@]1(C(C)=O)CCC2C3C=C(Cl)C4=CC(=O)C5CC5[C@@]4(C)C3CC[C@]21C (some centres undefined),nt,nt,nt,20.6µM*,20.6µM*,nt

# Bioassay records deposited in PubChem BioAssay by National Center for Advancing Translational Sciences (NCATS).
